In test [1] the test system is RAW-Dual. As to the kind of experiment: NF-kB SEAP reporter activity, fold change vs agonist alone; cytotoxicity flag (confluency mask): not cytotoxic; higher = enhanced NF-kB activity. The method, boiled down:
(§1)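 RAW-Dual macrophages were seeded in DMEM at 50,000 cells/well in 384-well plates, given 50 nL of library stock by pin tool, and given a PRR agonist 1 h later. Plates were held at 37 °C, 5% CO2 for 20 hours, after which supernatant was read for IRF by QuantiLuc luminescence and for NF-κB by QuantiBlue absorbance at 620 nm. Reporter activity is expressed as fold change over wells that received agonist alone. A well was called cytotoxic when IncuCyte confluency fell below 70% of agonist controls in both mask sets.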

In test [2] the test system is RAW-Dual. As to the kind of experiment: NF-kB SEAP reporter activity, fold change vs agonist alone; higher = enhanced NF-kB activity. The method, boiled down: as §1
In test [3] the test system is RAW-Dual. Description: NF-kB SEAP reporter activity, fold change vs agonist alone; cytotoxicity flag (confluency mask): cytotoxic (confluency <70% of control); higher = enhanced NF-kB activity. The method, boiled down: as §1
The mark [4] stands for this setting: agonist: ODN 1826 (TLR9) 0.5 ug/mL.
Setting [5] is: agonist: Pam2CSK4 (TLR2/6) 0.1 ug/mL.
The mark [6] stands for this setting: agonist: Pam3CSK4 (TLR2/1) 0.1 ug/mL.
[7] abbreviates: library stock concentration (final ~1000-fold dilution): 10 mM, cytotoxicity flag (confluency mask): not cytotoxic, agonist: Imiquimod (TLR7) […].
Setting [8] is: library stock concentration (final ~1000-fold dilution): 10 mM, cytotoxicity flag (confluency mask): not cytotoxic, agonist: MPLA (TLR4) […].
Setting [9] is: library stock concentration (final ~1000-fold dilution): 10 mM water, cytotoxicity flag (confluency mask): not cytotoxic, agonist: Imiquimod (TLR7) […].
Where [10] appears, read: library stock concentration (final ~1000-fold dilution): 10 mM water, cytotoxicity flag (confluency mask): not cytotoxic, agonist: MPLA (TLR4) […].
The mark [11] stands for this setting: library stock concentration (final ~1000-fold dilution): 10 mM, cytotoxicity flag (confluency mask): cytotoxic (confluency <70% of control), agonist: Imiquimod (TLR7) […].
[12] abbreviates: library stock concentration (final ~1000-fold dilution): 10 mM, cytotoxicity flag (confluency mask): cytotoxic (confluency <70% of control), agonist: MPLA (TLR4) […].

SMILES strings stand for the structures. ± gives the standard deviation of the averaged measurements. The full ranking holds about 2,900 compounds; the median of “NF-kB SEAP reporter activity, fold change vs agonist alone” is about 0.99, and the highest 2% start at about 2.6. The full list was thinned out, with the highest values kept by preference.

For the compound `CC(C)CC(=O)NC(C(=O)NC(C(=O)NC(CC(C)C)C(O)CC(=O)NC(C)C(=O)NC(CC(C)C)C(O)CC(=O)O)C(C)C)C(C)C` (centres undefined) (library stock concentration (final ~1000-fold dilution): 10 mM), the “NF-kB SEAP reporter activity” value was 0.983 in the test on RAW-Dual [1] (agonist: LPS (TLR4) 0.1 ug/mL), 0.596 with RAW-Dual [1] (setting [4]), 1 in the test on RAW-Dual [1] (setting [5]) and 0.967 in the test on RAW-Dual [1] (setting [6]).
`CC(C)CC(=O)NC(C(=O)NC(C(=O)NC(CC(C)C)C(O)CC(=O)NC(C)C(=O)NC(CC(C)C)C(O)CC(=O)O)C(C)C)C(C)C` (centres undefined): the “NF-kB SEAP reporter activity” value with RAW-Dual [2] (setting [7]) is 1.01; in the test with RAW-Dual [2] (setting [8]) it was 1.
Consider `CCOCc1nc2c(N)nc3ccccc3c2n1CC(C)(C)O` (library stock concentration (final ~1000-fold dilution): 3.2 mM), for which the “NF-kB SEAP reporter activity” value stood at 3.55 with RAW-Dual [1] (agonist: LPS (TLR4) 0.1 ug/mL), 1.69 in the test on RAW-Dual [1] (setting [4]), 0.415 in the test with RAW-Dual [1] (setting [5]) and 0.673 in the test with RAW-Dual [1] (setting [6]).
For the compound `CCOCc1nc2c(N)nc3ccccc3c2n1CC(C)(C)O`, the “NF-kB SEAP reporter activity” value is 1.27 with RAW-Dual [2] (library stock concentration (final ~1000-fold dilution): 3.2 mM, cytotoxicity flag (confluency mask): not cytotoxic, agonist: Imiquimod (TLR7) […]) and 2.17 in the test on RAW-Dual [2] (library stock concentration (final ~1000-fold dilution): 3.2 mM, cytotoxicity flag (confluency mask): not cytotoxic, agonist: MPLA (TLR4) […]).
Consider `CC(=O)NC1C(NC(=N)N)C=C(C(=O)O)OC1C(O)C(O)CO` (centres undefined) (library stock concentration (final ~1000-fold dilution): 10 mM water), for which the “NF-kB SEAP reporter activity” value in the test with RAW-Dual [1] (agonist: LPS (TLR4) 0.1 ug/mL) worked out at 1.37; with RAW-Dual [1] (setting [4]), 1.17; with RAW-Dual [1] (setting [5]), 1.19; in the test with RAW-Dual [1] (setting [6]) it was 1.07.
For `CC(=O)NC1C(NC(=N)N)C=C(C(=O)O)OC1C(O)C(O)CO` (centres undefined), the “NF-kB SEAP reporter activity” value in the test with RAW-Dual [2] (setting [9]) stood at 0.917; with RAW-Dual [2] (setting [10]), 1.03.
Take `CC1CN(CC(=O)Nc2ccc3c(c2)Cc2cccc(-c4cc(=O)cc(N5CCOCC5)o4)c2S3)CC(C)O1` (centres undefined) (library stock concentration (final ~1000-fold dilution): 10 mM): the “NF-kB SEAP reporter activity” value amounted to 5.33 with RAW-Dual [1] (agonist: LPS (TLR4) 0.1 ug/mL), 0.922 in the test on RAW-Dual [1] (setting [4]), 1.36 with RAW-Dual [1] (setting [5]) and 1.99 with RAW-Dual [1] (setting [6]).
Take `O=c1cc(-c2cccc3c2Sc2ccccc2S3)oc(N2CCOCC2)c1` (library stock concentration (final ~1000-fold dilution): 10 mM): the “NF-kB SEAP reporter activity” value in the test with RAW-Dual [1] (agonist: LPS (TLR4) 0.1 ug/mL) is 2.66; with RAW-Dual [1] (setting [4]), 0.715; in the test with RAW-Dual [1] (setting [5]), 0.748; in the test with RAW-Dual [1] (setting [6]), 0.948.
For `CC1CN(CC(=O)Nc2ccc3c(c2)Cc2cccc(-c4cc(=O)cc(N5CCOCC5)o4)c2S3)CC(C)O1` (centres undefined), the “NF-kB SEAP reporter activity” value in the test with RAW-Dual [2] (setting [7]) came to 1.54; in the test on RAW-Dual [2] (setting [8]), 2.82.
On to `O=c1cc(-c2cccc3c2Sc2ccccc2S3)oc(N2CCOCC2)c1`, for which the “NF-kB SEAP reporter activity” value with RAW-Dual [2] (setting [7]) was found to be 1.04; in the test with RAW-Dual [2] (setting [8]), 2.17.
Turning to `CNC(=O)C(Cc1c[nH]c2ccccc12)NC(=O)C(CC(=O)NO)CC(C)C` (centres undefined) (library stock concentration (final ~1000-fold dilution): 10 mM), the “NF-kB SEAP reporter activity” value stood at 0.932 in the test with RAW-Dual [1] (agonist: LPS (TLR4) 0.1 ug/mL), 0.999 with RAW-Dual [1] (setting [4]), 1.03 with RAW-Dual [1] (setting [5]) and 1.01 with RAW-Dual [1] (setting [6]).
`CNC(=O)C(Cc1c[nH]c2ccccc12)NC(=O)C(CC(=O)NO)CC(C)C` (centres undefined): the “NF-kB SEAP reporter activity” value was 1.04 in the test on RAW-Dual [2] (setting [7]) and 1.23 in the test on RAW-Dual [2] (setting [8]).
For `CN1C2CCCC1CC(NC(=O)c1nn(C)c3ccccc13)C2.Cl` (centres undefined), the figures for the “NF-kB SEAP reporter activity” value in the test on RAW-Dual [2] (setting [9]) and in the test on RAW-Dual [2] (setting [10]) were 0.874 and 1, respectively.
In the case of `CN1C2CCCC1CC(NC(=O)c1nn(C)c3ccccc13)C2.Cl` (centres undefined) (library stock concentration (final ~1000-fold dilution): 10 mM water), the “NF-kB SEAP reporter activity” value was 1.2 with RAW-Dual [1] (agonist: LPS (TLR4) 0.1 ug/mL), 1.06 in the test on RAW-Dual [1] (setting [4]), 1.04 in the test on RAW-Dual [1] (setting [5]) and 1.11 with RAW-Dual [1] (setting [6]).
With `CC1(C)CCC2(NC(=O)C(C)(F)F)CCC3(C)C(C(=O)C=C4C5(C)C=C(C#N)C(=O)C(C)(C)C5CCC43C)C2C1` (centres undefined) (library stock concentration (final ~1000-fold dilution): 10 mM), the “NF-kB SEAP reporter activity” value stood at 0.358 ± 0.053 in the test with RAW-Dual [3] (agonist: LPS (TLR4) 0.1 ug/mL), 0.173 ± 0.0087 in the test with RAW-Dual [3] (setting [4]), 0.0759 ± 0.018 with RAW-Dual [3] (setting [5]) and 0.163 ± 0.0017 with RAW-Dual [3] (setting [6]).
On to `CC1(C)CCC2(NC(=O)C(C)(F)F)CCC3(C)C(C(=O)C=C4C5(C)C=C(C#N)C(=O)C(C)(C)C5CCC43C)C2C1` (centres undefined), for which the “NF-kB SEAP reporter activity” value in the test on RAW-Dual [2] (setting [11]) is 0.14 ± 0.006; in the test on RAW-Dual [2] (setting [12]) it was 0.254 ± 0.0072.
Take `C=CC(C)(/C=C/c1ccc(O)cc1)CCC=C(C)C` (centres undefined) (library stock concentration (final ~1000-fold dilution): 10 mM): the “NF-kB SEAP reporter activity” value was 0.878 with RAW-Dual [1] (agonist: LPS (TLR4) 0.1 ug/mL), 1.02 in the test with RAW-Dual [1] (setting [4]), 0.934 with RAW-Dual [1] (setting [5]) and 1.16 with RAW-Dual [1] (setting [6]).
Turning to `C=CC(C)(/C=C/c1ccc(O)cc1)CCC=C(C)C` (centres undefined), the “NF-kB SEAP reporter activity” value in the test on RAW-Dual [2] (setting [7]) amounted to 1.1; in the test with RAW-Dual [2] (setting [8]), 1.12.
Turning to `C=CCNC1=C2CC(C)CC(OC)C(O)C(C)/C=C(\C)C(OC(N)=O)C(OC)/C=C\C=C(/C)C(=O)NC(=CC1=O)C2=O` (centres undefined) (library stock concentration (final ~1000-fold dilution): 10 mM), the “NF-kB SEAP reporter activity” value came to 0.289 in the test with RAW-Dual [3] (agonist: LPS (TLR4) 0.1 ug/mL), 0.221 with RAW-Dual [3] (setting [4]), 0.0862 in the test on RAW-Dual [3] (setting [5]) and 0.182 in the test with RAW-Dual [3] (setting [6]).
Turning to `C=CCNC1=C2CC(C)CC(OC)C(O)C(C)/C=C(\C)C(OC(N)=O)C(OC)/C=C\C=C(/C)C(=O)NC(=CC1=O)C2=O` (centres undefined), the results for the “NF-kB SEAP reporter activity” value in the test with RAW-Dual [2] (setting [11]) and in the test with RAW-Dual [2] (setting [12]) were 0.313 and 0.516, respectively.
Turning to `CN(C)CCCn1cc(C2=C(c3c[nH]c4ccccc34)C(=O)NC2=O)c2ccccc21` (library stock concentration (final ~1000-fold dilution): 10 mM), the “NF-kB SEAP reporter activity” value with RAW-Dual [3] (agonist: LPS (TLR4) 0.1 ug/mL) was 0.346; with RAW-Dual [3] (setting [4]) it was 0.491; in the test with RAW-Dual [3] (setting [5]) it was 0.833; in the test with RAW-Dual [3] (setting [6]), 0.564.
The matching figures for `CN1CCN(c2nc(C3=C(c4c[nH]c5ccccc45)C(=O)NC3=O)c3ccccc3n2)CC1` (library stock concentration (final ~1000-fold dilution): 10 mM): 2.03, 1.29, 1.84 and 3.14.
Take `CN1CCN(c2nc(C3=C(c4c[nH]c5ccccc45)C(=O)NC3=O)c3ccccc3n2)CC1`: the results for the “NF-kB SEAP reporter activity” value in the test with RAW-Dual [2] (setting [11]) and with RAW-Dual [2] (setting [12]) were 2.99 and 2.19, respectively.
As for `COc1ccc2c(c1)c(C1=C(c3c[nH]c4ccccc34)C(=O)NC1=O)cn2CCCN(C)C` (library stock concentration (final ~1000-fold dilution): 10 mM), the “NF-kB SEAP reporter activity” value was 1.23 in the test on RAW-Dual [3] (agonist: LPS (TLR4) 0.1 ug/mL), 0.346 in the test with RAW-Dual [3] (setting [4]), 1.25 with RAW-Dual [3] (setting [5]) and 1.82 with RAW-Dual [3] (setting [6]).

(Values after the supplement of paper PMC10037445.)
